Each structure is given as a SMILES string. A number with no mark means an inactive call. Rule as the data show it: active = potency below about 10 µM; inactive = the rest.
Potency is read from the fitted curve at half-maximal effect.

Sequence of Lysosomal acid glucosylceramidase (Homo sapiens) (P04062 whole entry, looked up): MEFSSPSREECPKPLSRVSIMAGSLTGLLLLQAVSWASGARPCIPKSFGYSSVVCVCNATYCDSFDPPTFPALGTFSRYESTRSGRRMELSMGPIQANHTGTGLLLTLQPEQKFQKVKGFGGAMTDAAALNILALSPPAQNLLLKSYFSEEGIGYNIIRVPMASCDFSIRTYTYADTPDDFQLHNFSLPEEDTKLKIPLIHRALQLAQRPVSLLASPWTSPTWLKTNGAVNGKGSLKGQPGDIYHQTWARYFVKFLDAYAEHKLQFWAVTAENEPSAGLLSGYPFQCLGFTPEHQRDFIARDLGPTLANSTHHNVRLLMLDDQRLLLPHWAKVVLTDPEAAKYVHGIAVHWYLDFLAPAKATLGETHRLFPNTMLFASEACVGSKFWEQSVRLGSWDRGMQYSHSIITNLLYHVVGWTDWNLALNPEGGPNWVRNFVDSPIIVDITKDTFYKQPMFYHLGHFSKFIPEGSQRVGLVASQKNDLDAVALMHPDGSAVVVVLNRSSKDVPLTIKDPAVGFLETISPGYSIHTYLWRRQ

The assay addresses Lysosomal acid glucosylceramidase (Homo sapiens) (UniProt P04062). Nature of the assay: Glucocerebrosidase-p2 (AID 348). As to conditions: purified GBA, blue fluorogenic substrate, 40 min. The procedure, abridged: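 Compounds titrated from 0.6 nM upwards against 0.2 nM enzyme in pH 5.9 citric acid/KH2PO4, taurocholate, tween-20; blue fluorogenic substrate 80 uM, 40 min room temperature, stopped and read Ex 365/Em 440 for AC50.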
On to `N#[N+]c1ccc(Nc2ccccc2)cc1`, for which the Potency is greater than 11.4 µM.

Consider `COC(=O)N1CCC2(CCCN(Cc3cc(C(F)(F)F)cc(C(F)(F)F)c3)C2)CC1`, for which the Potency is greater than 11.4 µM.

Take `CC(C)(N)CO[C@H]1C[C@H]2CC[C@@]1(C)C2(C)C`: the Potency was greater than 11.4 µM.

In the case of `CC(=O)N[C@@H]1CONC1=O`, the Potency was greater than 11.4 µM.

Turning to `CC1=NN(c2ccc(S(=O)(=O)O)cc2)C(=O)/C1=C\c1ccc(Cl)cc1`, the Potency was greater than 11.4 µM.

With `O=C1C(=O)c2ccccc2C(O)=C1C(CCc1ccccc1)C1=C(O)c2ccccc2C(=O)C1=O`, the Potency is greater than 11.4 µM.

Take `C[N+](C)(N)Cc1csc(-c2ccc(Cl)cc2)n1`: the Potency is greater than 11.4 µM.

In the case of `CC1=NCC[N@@+]1(CCc1ccccc1)Cc1ccccc1`, the Potency was greater than 11.4 µM.

Consider `CN(CC(=O)O)Cc1c(O)c(Cl)cc(Cl)c1Cl`, for which the Potency was greater than 11.4 µM.

As to `O=C(O)CS(=O)c1ccc2c3c(cccc13)C(=O)c1ccccc1-2` (stereo not given), the Potency is greater than 11.4 µM.

With `O[C@@H](COc1ccc(Cl)cc1Cl)CN1CCCC1`, the Potency is greater than 11.4 µM.

For the compound `O=S(=O)(c1ccccc1)N1CCC[C@@]2(CCN(Cc3ccccc3)C2)C1`, the Potency is greater than 11.4 µM.

`c1ccc([C@H](c2cccc3c2ccc2ccccc23)[C@H](c2ccccc2)c2cccc3c2ccc2ccccc23)cc1`: the Potency is greater than 11.4 µM.

Consider `O=C(O)CCc1c2ccc(=O)c(O)c-2oc2c(O)c(O)ccc12`, for which the Potency is greater than 11.4 µM.

For the compound `O=C(O)C1(Nc2ccc(Cl)cc2)CCCC1`, the Potency was greater than 11.4 µM.

Source of the values: PubChem BioAssay (NCATS).
